# C diff growth = C. difficile growth inhibitors, primary screen, HTS; Clostridium difficile clinical isolate growth, OD600, 24 h; hits give low values; growth activity, negative = inhibition, % at 16 µg/mL (by protocol); actives 0.25% (n = 86,000); AID 1259249, 2017;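 active = mean growth activity at or below -80% and every replicate also at or below -80%; inconclusive = mean at or below -80% but some replicate above -80%; inactive = mean growth activity above -80%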;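 also: 0% = DMSO wells and -100% = levofloxacin 16 µg/mL wells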
# T cruzi growth-1 = T. cruzi intracellular proliferation inhibitors, primary screen, cell-based, beta-gal Tulahuen parasites, NIH3T3 host, luminescence; T. cruzi beta-gal in NIH3T3, GalScreen luminescence, 90 h; inhibition, % at 8.34 µM; actives 5.9% (n = 77,000); AID 624255, 2012;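 active = mean inhibition above about 93%, with at least 55% of replicates each passing it, limit read from the data, passing the limit was not always enough; inconclusive = only one of those two conditions holds; inactive = neither condition holds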
# Pf Dd2 inh = P. falciparum Dd2 growth inhibitors, primary screen, SYBR Green fluorescence, single dose replicates. 72 h; hits give low values. activity change, % at 10 µM. actives 2.3% (n = 94,000); in the data active = activity change below about -80%; inconclusive = no clear call, values can overlap the other calls
# T cruzi growth-2 = T. cruzi intracellular proliferation inhibitors, confirmation, cell-based, NIH3T3 host, beta-gal parasite, luminescence, cherry-pick | AID 651739, 2012 | shares compounds with T cruzi growth-1 | actives 72% (n = 5,600) | inhibition, % at 8.35 µM | T. cruzi beta-gal in NIH3T3, GalScreen luminescence, 90 h;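 active = mean replicate inhibition above about 95% and at least 55% of replicates individually reaching it, limit read from the data; inconclusive = only one of the two criteria is met; inactive = neither criterion is met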
# T cruzi growth-3 = inhibitors of intracellular T. cruzi replication, confirmation, NIH3T3 host cells, beta-gal parasites, cherry-pick, set 2; shares compounds with T cruzi growth-1; T. cruzi beta-gal in NIH3T3, GalScreen luminescence, 90 h; inhibition, % at 2.09 µM; actives 21% (n = 5,600);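 active = mean inhibition above about 95%, with at least 55% of replicates also reaching it, limit read from the data; inconclusive = meets just one of the two conditions; inactive = meets neither condition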;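 also: plate controls were neutral control median for no effect and positive control median for full effect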
# NIH3T3 tox = cytotoxicity in mouse NIH/3T3 fibroblasts, confirmation, cytotoxicity control for T. cruzi proliferation inhibitor project, cell-based, cherry-pick, single point | shares compounds with T cruzi growth-1 | NIH/3T3 viability, CellTiter-Glo ATP luminescence, 90 h | cytotoxicity (signal decrease), % at 8.35 µM | actives 14% (n = 5,600);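 active = mean signal decrease across replicates above about 35% based on untreated-well scatter, with enough replicates individually passing, limit read from the data; inconclusive = no rule stated though some were filed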;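 also: 0% = median of neutral control wells and 100% = median of positive control wells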
# 3T3 cytotox 2 = NIH/3T3 fibroblast cytotoxicity, confirmation, cytotoxicity control, cell-based, cherry-pick, single point, set 2; NIH/3T3 viability, CellTiter-Glo ATP luminescence, 90 h; shares compounds with T cruzi growth-1; actives 56% (n = 5,600); inhibition, % at 24.9 µM;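 active = mean loss of cell viability signal at or above a set limit, and enough replicates individually reaching it; inconclusive = meets only the mean limit or only the replicate share; inactive = meets neither condition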;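 also: 0% = median of neutral control wells and 100% = median of positive control wells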
# * marks the source's active call; other numbers are inactive results; u = inconclusive; x = no result shown; + = active, no number. Sampled rows, rich in hits. Any-hit rate of the full collection: about 6.7%.
SMILES,C diff growth,T cruzi growth-1,Pf Dd2 inh,T cruzi growth-2,T cruzi growth-3,NIH3T3 tox,3T3 cytotox 2
CNC[C@@H]1Oc2c(NC(=O)NC(C)C)cccc2C(=O)N([C@H](C)CO)C[C@@H]1C,5,-2,21,x,x,x,x
C[C@H](CO)N1C[C@H](C)[C@H](CN(C)Cc2ccc(F)cc2)Oc2ncc(-c3cc4ccccc4o3)cc2C1=O,19,x,-38,x,x,x,x
O=C(c1ccc(F)cc1)N1CCCCN2[C@H](C1)[C@H](c1ccc(-c3ccccc3)cc1)[C@@H]2CO,30,93,-10,x,x,x,x
CCCNC(=O)N1[C@H](C#N)[C@@H](c2ccc(-c3cccnc3)cc2)[C@@H]1CO,1,56,-5,x,x,x,x
C[C@H](CO)N1C[C@H](C)[C@H](CN(C)Cc2ccccc2)Oc2c(NC(=O)CCCCCC(=O)Nc3ccccc3N)cccc2C1=O,17,x,-65,x,x,x,x
C[C@H](O)C#Cc1ccc([C@@H]2[C@@H](CO)N3CCCCN(C(=O)c4cccc(F)c4)C[C@@H]23)cc1,9,46,-2,x,x,x,x
CS(=O)(=O)Nc1ccc2c(c1)[C@@H]1C[C@H](CC(=O)N3CCc4ccccc4C3)O[C@H](CO)[C@@H]1O2,-3,x,0,x,x,x,x
C[C@@H]1CCCCO[C@H](CN(C)CC2CCCCC2)[C@H](C)CN([C@@H](C)CO)C(=O)c2cc(NC(=O)NC3CCCCC3)ccc2O1,x,35,-53,x,x,x,x
Cc1ccc(-c2cnc3c(c2)C(=O)N([C@H](C)CO)C[C@H](C)[C@H](CN(C)C(=O)c2cccc(F)c2)O3)cc1,0,x,-30,x,x,x,x
C[C@H]1CCCCO[C@@H](CN(C)C(=O)Nc2ccc(C(F)(F)F)cc2)[C@@H](C)CN([C@@H](C)CO)C(=O)c2cc(NS(=O)(=O)c3ccccc3)ccc2O1,2,u,-51,u,107*,-10,18
OC[C@H]1[C@H](c2ccc(Br)cc2)[C@@H]2CN(Cc3cncnc3)CCCCN12,4,110*,24,97*,75,-17,2
CCC(=O)N(C)C[C@H]1Oc2cc(-c3ccccc3C)ccc2S(=O)(=O)N([C@H](C)CO)C[C@H]1C,-1,-8,7,x,x,x,x
COCC#Cc1ccc([C@@H]2[C@H](CO)N3C(=O)CN(C(=O)c4ccncc4)C[C@@H]23)cc1,6,x,-16,x,x,x,x
C[C@@H]1CN([C@H](C)CO)S(=O)(=O)c2ccc(C3=CCCCC3)cc2O[C@H]1CN(C)C(=O)C1CCOCC1,x,x,-37,x,x,x,x
Cc1ccc(S(=O)(=O)N(C)C[C@@H]2Oc3cc(C#CC4CCCC4)ccc3S(=O)(=O)N([C@H](C)CO)C[C@H]2C)cc1,16,128*,-65,103*,u,74*,66*
CO[C@@H]1CN(C)C(=O)c2cc(NC(=O)NC3CCCCC3)ccc2OC[C@@H](C)N(C(C)=O)C[C@@H]1C,-1,-30,-1,x,x,x,x
COc1ccc(C#Cc2ccc3c(c2)[C@@H]2[C@@H](CCN2C(=O)c2ccncc2)[C@@H](CO)N3)cc1,-18,122*,-68,105*,57,-18,13
Cc1cccc(S(=O)(=O)N2C[C@@H]3[C@H](c4ccccc42)[C@H](CO)N3Cc2ccc3c(c2)OCO3)c1,3,109*,-46,101*,108*,24,-31
O=C(CN1CCOCC1)N[C@@H]1CC[C@H](CCn2cc(C3CC3)nn2)O[C@H]1CO,3,x,4,x,x,x,x
C[C@@H]1CN([C@H](C)CO)C(=O)c2cc(C#CCc3ccccc3)cnc2O[C@H]1CN(C)CC1CCOCC1,-4,-62,-63,x,x,x,x
C[C@@H]1CN([C@H](C)CO)S(=O)(=O)c2ccc(-c3ccccc3)cc2O[C@@H]1CN(C)Cc1ccccc1,-12,94,-30,x,x,x,x
CN(C)C(=O)c1ccc(-c2ccc3c(c2)[C@H]2[C@H](CCN2C(=O)Cc2ccccn2)[C@@H](CO)N3C)cc1,-6,u,-38,106*,46,-5,-8
C[C@@H]1CCCCO[C@H](CN(C)Cc2ccccc2)[C@@H](C)CN([C@H](C)CO)C(=O)c2cc(NC(=O)NC3CCCCC3)ccc2O1,-1,0,27,x,x,x,x
COc1ccc(S(=O)(=O)Nc2ccc3c(c2)C(=O)N([C@@H](C)CO)C[C@H](C)[C@@H](CN(C)Cc2ccc(C(=O)Nc4ccccc4N)cc2)O3)cc1,-5,51,-56,x,x,x,x
CCNC(=O)C[C@@H]1CC[C@H]2[C@@H](COC[C@@H](O)CN2C(=O)Nc2ccc(Cl)c(Cl)c2)O1,x,11,4,x,x,x,x
SMILES,C diff growth,T cruzi growth-1,Pf Dd2 inh,T cruzi growth-2,T cruzi growth-3,NIH3T3 tox,3T3 cytotox 2
O=C(C1CCCC1)N1C[C@@H]2N[C@H](C1)C2c1ccc(-c2cncnc2)cc1 (stereo not given in full),3,x,-9,x,x,x,x
C[C@H](CO)N1C[C@H](C)[C@@H](CN(C)C(=O)C2CC2)Oc2cc(C#CCN(C)C)ccc2S1(=O)=O,-3,100*,12,107*,92,14,15
C[C@@H]1CN([C@H](C)CO)C(=O)c2cc(N(C)C)ccc2O[C@@H](C)CCCCO[C@H]1CN(C)C(=O)Nc1cccc2ccccc12,-3,-50,x,x,x,x,x
CCN1[C@@H]2Cn3c(ccc(/C=C/c4ccccc4)c3=O)[C@H]1[C@@H](C(=O)N1CCCCC1)[C@@H]2CO,x,170*,x,14,-41,10,45*
CN(C)C(=O)[C@H]1[C@H](CO)[C@H]2Cn3c(ccc(C4=CCCCC4)c3=O)[C@H]2N1Cc1ccccn1,3,+,x,29,24,10,18
C[C@@H]1CN([C@@H](C)CO)S(=O)(=O)c2ccc(C#CCN(C)C)cc2O[C@H]1CN(C)Cc1ccc(F)cc1,6,113*,-77,u,91,51*,103*
C[C@H]1CN([C@@H](C)CO)S(=O)(=O)c2ccc(-c3ccc(F)cc3)cc2O[C@H]1CN(C)C(=O)Nc1ccccc1F,32,u,-76,110*,76,56*,55*

# Source: PubChem BioAssay
